Only some compounds are listed: those with a hit (about 2.2% of all), similar ones and a draw of the others.
BRCA1 expr up: activators of BRCA1 expression; AID 624202; MCF7-BRCA1-FFLuc reporter, luminescence, 48 h; response scale: scaled: vehicle 0%, 10 µM genistein 100%; hit rate 1.1% among 380,000; Potency, µM (doses to about 46.1 µM), for inactives: at the highest dose activation, actives largely listed as activators; note: potency is the fitted concentration of half-maximal effect; nearly all actives have a fitted effect of over 80% in size
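Luminescence from a BRCA1-driven firefly luciferase in MCF7 cells was read after 48 h compound exposure at 37 C. Data normalized against DMSO and a 10microM genistein activation control, then curve-fitted across the titration.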
TrxR1 substrate: substrates of rat thioredoxin reductase 1; O89049; purified TrxR1 substrate turnover, NADPH consumption readout; Potency, µM (doses to about 114 µM), for inactives: at the top dose activity change, negative = substrate turnover; hit rate 0.01% among 390,000; note: potency is the fitted concentration of half-maximal effect; % is set by controls: 0 for no effect and ±100 for the full control effect; nearly all actives have a fitted effect of over 50% in size
Target sequence (O89049 whole entry, looked up): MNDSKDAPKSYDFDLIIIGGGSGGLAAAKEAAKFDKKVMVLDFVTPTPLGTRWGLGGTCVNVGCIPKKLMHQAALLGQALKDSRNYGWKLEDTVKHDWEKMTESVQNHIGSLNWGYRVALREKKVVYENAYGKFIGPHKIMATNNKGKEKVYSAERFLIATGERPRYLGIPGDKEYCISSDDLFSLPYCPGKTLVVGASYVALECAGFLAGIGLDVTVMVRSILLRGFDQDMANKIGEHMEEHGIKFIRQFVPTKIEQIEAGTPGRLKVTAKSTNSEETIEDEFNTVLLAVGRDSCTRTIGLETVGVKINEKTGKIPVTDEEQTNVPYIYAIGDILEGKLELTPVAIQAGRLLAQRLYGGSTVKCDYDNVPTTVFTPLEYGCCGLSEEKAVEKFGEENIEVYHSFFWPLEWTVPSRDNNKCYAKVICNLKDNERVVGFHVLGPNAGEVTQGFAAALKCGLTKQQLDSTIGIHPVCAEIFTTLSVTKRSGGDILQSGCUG
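Rat TrxR1, dispensed at 90 nM, was prereduced with 400 uM NADPH (final) for 5 min at ~22 deg C, then incubated with compound 15 min before 400 uM selenite. A first-read NADPH fluorescence drop versus no-compound background flagged substrates.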
IL2 activator: activators of IL-2 | IL-2 activation reporter assay, cell-based qHTS; stimulated with anti-CD3/CD4/CD28 beads; in transgenic mouse T cells | activation, % (series mostly up to about 46 µM) | hit rate 0.065% among 360,000 | AID 652025; in the data active = activation above about 50%; inconclusive = mostly about 30% to 49%; note: 0% is about no effect
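Unstimulated transgenic mouse T cells; 60-min compound exposure; bead-based TCR/CD4/CD28 stimulation; 18 h culture, 37 degrees C; dual fluorescence (EGFP, DsRed) plate cytometry.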
IDH1 R132H inh: inhibitors of human mutant IDH1 R132H | Potency, µM (titrated, usually from 76.6 µM), inactives show at the top dose activity change, negative = inhibition, actives largely listed as inhibitors | hit rate 0.093% among 390,000 | O75874 | IDH1-R132H enzyme, NADPH consumption, diaphorase/resazurin fluorescence; note: potency is the fitted concentration of half-maximal effect; % is set by controls: 0 for no effect and ±100 for the full control effect; nearly all actives have a fitted effect of over 65% in size
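IDH1-R132H (0.5 ug/mL dispensed) in pH 7.5 Tris buffer was preincubated 30 min with compound, then given a substrate mix of 0.016 mM NADPH and 2 mM alpha-KG for 80 min at room temperature; remaining NADPH was read by diaphorase/resazurin fluorescence.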
rTrxR1 inhibitor: blocks rat thioredoxin reductase 1 | O89049 | recombinant rTrxR1, NADPH fluorescence consumption, selenite substrate | Potency, µM (series often up to 114 µM), for inactives: at the top dose activity change, negative = inhibition, usual class: inhibitors | hit rate 1% among 390,000; note: potency is the fitted concentration of half-maximal effect; % is set by controls: 0 for no effect and ±100 for the full control effect; nearly all actives have a fitted effect of over 65% in size
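Rat TrxR1 (90 nM in the dispensed reagent) was pre-reduced with 400 uM NADPH for 5 min at room temperature, then incubated with compound for 15 min. After 400 uM selenite was added, NADPH fluorescence (Ex 340/Em 450 nm) was followed for 8 min.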
Giardia killer: Giardia lamblia killing; Giardia lamblia trophozoite viability; activity change, % at 7.66 µM, hits read low; hit rate 0.15% among 340,000; in the data active = activity change below about -80%; inconclusive = between about -30% and that limit;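 note: parasites exposed to compound for two days anaerobically before the ATP read; % is set by controls: 0 for no effect and ±100 for the full control effect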
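Luminescent ATP signal served as the viability read-out, measured 15-30 min after adding ATP detection reagent to trophozoites that had been incubated with compounds for 48 hrs at 37 deg C anaerobically at 100 cells/well.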
Resorufin autofl: autofluorescence interference, mutant IDH1 hit counter-screen; shares compounds with IDH1 R132H inh; AID 623980; inhibition of signal, % at 51.2 µM; 750 tested, under 10 active; Resorufin detection reagent fluorescence interference, cell-free;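 note: 0% = wells with normal resorufin and full inhibition = wells lacking resorufin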
IDH1 WT: inhibits human wild-type IDH1, mutant selectivity check. WT IDH1 enzyme, NADPH diaphorase/resazurin fluorescence. Potency, µM (doses to about 115 µM), inactives show at the top dose activity change, negative = inhibition, usual class: inhibitors. shares compounds with IDH1 R132H inh. AID 623995. hit rate 9% among 750;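 note: potency is the fitted concentration of half-maximal effect; 0% = full WT IDH1 enzyme control and full inhibition = no enzyme wells; nearly all actives have a fitted effect of over 55% in size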
mIDH1 confirm: mutant IDH1 (human) inhibition, confirmed; shares compounds with IDH1 R132H inh; IDH1 R132H enzyme, NADPH diaphorase/resazurin fluorescence; Potency, µM (series often up to 76.6 µM), for the others: at the highest dose activity change, negative = inhibition, most hits filed as inhibitors; hit rate 83% among 750; note: potency is the fitted concentration of half-maximal effect; nearly all actives have a fitted effect of over 50% in size
* hit, by the source's call; ? = inconclusive; · = no result shown; [ ] = dose if it differs, or a comment. Unless noted, calls come from the whole dose curve; as a rule, active = well fitted curve in the direction sought with a large enough effect; inconclusive = small, poorly fitted or top-dose-only effect, or another doubt; inactive = no such curve, though single readings can be large; an effect the other way counts as inactive or inconclusive.

SMILES	BRCA1 expr up	TrxR1 substrate	IL2 activator	IDH1 R132H inh	rTrxR1 inhibitor	Giardia killer	Resorufin autofl	IDH1 WT	mIDH1 confirm
c1ccc(CN2CCN(C(c3ccccc3)c3ccccc3)CC2)cc1	-47%	-6%[57.1 µM]	-1	3%	-5%[57.1 µM]	6	·	·	·
CC(C)c1ccc(NC2CCCN(C(=O)c3ccc(N4CCOCC4)cc3)C2)cc1 (configuration not stated)	-23%	-11%	0	45µM*	-9%	-8	-9	-4%	20µM*
Cc1ccc(NC(=O)c2cc3ccccc3oc2=O)cc1S(=O)(=O)N(C)C	-75%	8%[57.1 µM]	-1	1%	9%[57.1 µM]	?	·	·	·
Cc1nn(-c2ccccc2)c2nc(-c3cccs3)cc(C(=O)NN)c12	-81%	2%	1	52µM*	12%	-5	-5	2%	-5%
O=[N+]([O-])c1ccc(O)c(C=Nc2ccc3c(c2)OCO3)c1	21%	-3%	-1	4%	?	-12	·	·	·
CN(C)/[N+]([O-])=N\Oc1cc(OC(=O)c2ccc(N)cc2)c([N+](=O)[O-])cc1[N+](=O)[O-]	-7%	-16%	·	·	-33%	·	·	·	·
CC(C)CNc1nnnc2c1sc1nc(N3CCOCC3)c3c(c12)CC(C)(C)SC3	-65%	3%	0	?	-9%	37	10	?	?
CC1=C(C(=O)Nc2ccc(Cl)cc2)C(c2ccc(C(F)(F)F)cc2)n2nnnc2N1 (configuration not stated)	-23%	-6%	·	-18%	8%	·	·	·	·
Cc1ccc(C2=Nc3ccc(Br)cc3C(c3ccncc3)=NN2)cc1	-5%	-1%[57.1 µM]	-2	15µM*	15%[57.1 µM]	13	8	4%	22µM*
CC(C)c1ccc(CNc2ccc3c(c2)ncn3C)cc1	98%	6%	-3	-18%	4%	15	·	·	·
CC(=O)Nc1cccc(-n2cc3c(c2-c2ccccc2Cl)c(=O)n(C)c(=O)n3C)c1	·	40%	·	?	20%	·	0	0%	40µM*
O=C(NCc1ccco1)C1CC(c2ccccc2O)=NO1 (configuration not stated)	16%	4%[57.1 µM]	0	2%	6%[57.1 µM]	1	·	·	·
O=C(CCCCn1c(=O)c2ccccc2n(Cc2cccc(F)c2)c1=O)NCc1ccc2c(c1)OCO2	-23%	2%	·	1%	22%	·	·	·	·
NS(=O)(=O)c1ccc(N2N=C(c3ccc(Br)cc3)CC2c2ccc(F)cc2)cc1 (configuration not stated)	-99%	400%[57.1 µM]	0	?	95%[57.1 µM]	-3	0	2%	?
O=C(CSc1nc2nc(-c3cccs3)cc(C(F)(F)F)c2c(=O)[nH]1)Nc1ccc(F)c(F)c1	-79%	21%[57.1 µM]	0	?	19%[57.1 µM]	12	6	?	45µM*
CN(C)c1ccc(/C=C/c2ccnc3c(O)cccc23)cc1	-71%	-8%	·	·	6%	·	·	·	·
O=C(CC1C(=O)N(c2ccc(F)cc2)C(=O)N1Cc1cccnc1)Nc1ccc(F)cc1 (configuration not stated)	·	-4%	·	13%	5%	·	·	·	·
O=C(NC1CCCCC1)C(c1cccs1)N(C(=O)c1ccccn1)c1ccccc1 (configuration not stated)	0%	13%	1	?	34%	-7	-1	6%	?

Screens as filed in PubChem BioAssay.
